High-throughput results (PubChem)
NS1 inh: qHTS Assay for Inhibitors of Influenza NS1 Protein Function; AID 2326, 2010; Potency, µM (titrated, usually from 46.1 µM), without a hit: at the highest dose activity, positive = more growth; hit rate 0.4% among 270,000; calls by dose curve; further: actives are rising curves; nearly all actives have a fitted effect of over 50% in size
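S. cerevisiae expressing influenza A NS1, grown in glucose, washed, then diluted 1:100 into pH 6.0 -URA galactose medium with 23 nl compound. Growth recovery read as OD600; NS1-free strain serves as control.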
AmpC inh no detg: qHTS Inhibitors of AmpC Beta-Lactamase (assay without detergent); AmpC nitrocefin hydrolysis, absorbance 480 nm, 0.0001% Triton; hit rate 0.52% among 330,000; AID 485341, 2010; P00811; Potency, µM (titrated, usually from 57.1 µM), without a hit: at the top dose activity change, negative = inhibition, usual class: inhibitors;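 further: plate controls were no compound for no effect and no enzyme for full effect; nearly all actives have a fitted effect of over 20% in size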
Target sequence (P00811 whole entry, looked up): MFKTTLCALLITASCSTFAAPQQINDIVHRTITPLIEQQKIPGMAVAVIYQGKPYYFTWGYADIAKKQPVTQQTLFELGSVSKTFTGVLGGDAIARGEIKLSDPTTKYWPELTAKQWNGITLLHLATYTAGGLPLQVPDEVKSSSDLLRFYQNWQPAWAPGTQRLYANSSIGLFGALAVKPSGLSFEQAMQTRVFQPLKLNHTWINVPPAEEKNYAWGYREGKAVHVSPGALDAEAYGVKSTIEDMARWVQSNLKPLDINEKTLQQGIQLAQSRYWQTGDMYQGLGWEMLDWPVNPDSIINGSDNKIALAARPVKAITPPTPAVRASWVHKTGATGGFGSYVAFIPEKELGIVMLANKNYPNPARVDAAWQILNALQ
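AmpC (5.3 nM in the dispensed reagent) in 20 mM phosphate pH 7.0 with 0.01% (detergent screen) or 0.0001% Triton X-100 was preincubated with compounds for 15 min at room temperature. Nitrocefin was then added from an 800 uM solution, and hydrolysis was followed at 480 nm.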
AMA1 RON2 block: qHTS for Inhibitors of AMA1-RON; Towards Development of Antimalarial Drug Lead: Primary Screen | Plasmodium falciparum AMA1 (3D7) - RON2 peptide interaction | AlphaScreen AMA1-biotinylated RON2 peptide binding | Potency, µM (series often up to 58.2 µM), without a hit: at the highest dose activity change, negative = inhibition, most hits filed as inhibitors | hit rate 0.2% among 360,000;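 further: 0% = vehicle wells and -100% = peptide control; nearly all actives have a fitted effect of over 45% in size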
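AMA1 (3D7) with his tag at 25 nM final met compounds first, then biotinylated RON2 peptide at 25 nM; detection used donor plus acceptor beads, 10 µg/mL apiece, read by AlphaScreen after 30 min at room temperature.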
SARS PLP yeast: qHTS of Yeast-based Assay for SARS-CoV PLP; S. cerevisiae expressing SARS-CoV PLpro, growth rescue; Potency, µM (titrated, usually from 32.9 µM), without a hit: top-dose activity, positive = growth rescue, usual class: activators; hit rate 0.19% among 330,000; calls by dose curve; further: 0% is about no effect; nearly all actives have a fitted effect of over 55% in size
AmpC inh detg: qHTS Inhibitors of AmpC Beta-Lactamase (assay with detergent); AmpC hydrolysis of nitrocefin, absorbance 480 nm, 0.01% Triton; hit rate 0.041% among 370,000; P00811; Potency, µM (doses to about 114 µM), inactives show at the highest dose activity change, negative = inhibition, hits mostly inhibitors; AID 485294, 2010;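 further: 0% = no-compound wells and -100% = no-enzyme wells; nearly all actives have a fitted effect of over 25% in size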
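20 mM phosphate pH 7.0 + 0.01% (detergent screen) or 0.0001% Triton X-100; 5.3 nM AmpC reagent; cpd preinc 15 min RT; nitrocefin (800 uM stock) to start; A480 q20 s × 4 min; Activity was normalised to no-enzyme and no-compound control wells.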
* hit, by the source's call; ? = inconclusive; . = not tested or not shown; ! = not active in a repeat. Rows were chosen to be rich in hits. Some 0.99% of all compounds tested hit in one or more screens of this group. Unless noted, the call rests on the fitted dose curve; in most records, active means well fitted curve in the direction sought with a large enough effect; inconclusive means small, poorly fitted or top-dose-only effect, or another doubt; inactive means no such curve, though single readings can be large; an effect the other way counts as inactive or inconclusive. Potency means the concentration at half of the fitted maximal effect.

SMILES	NS1 inh	AmpC inh no detg	AMA1 RON2 block	SARS PLP yeast	AmpC inh detg
CCC(=O)N1CCc2cc(S(=O)(=O)NCCC(=O)Nc3cccc(SC)c3)ccc21	.	.	.	.	1%
N#CC1=C(N)Oc2cc(N)ccc2C1c1ccc(Cl)cc1 (stereo not given)	20%	11µM*	-6%	-6%	-2%
Cc1ccccc1C(=O)Nc1cccc(C(=O)OCc2cc(=O)n3nc(C4CC4)sc3n2)c1	.	.	.	.	11%
C(=N\N1CCN(c2ccccn2)CC1)/c1cccc2ccccc12	2%	1%	14µM*	-1%	?
Cc1ccc2c(CC(=O)Nc3ccc(S(=O)(=O)N4CCCCC4)cc3)coc2c1C	.	.	.	.	-2%
CN(C)c1ccc(Cc2cc3c(O)ccc(O)c3cc(Cc3ccc(N(C)C)cc3)c2=O)cc1	.	.	11µM*	.	.
Cc1ccc(C)c(NS(=O)(=O)c2cc(C(=O)NCCSC3CCCCC3)ccc2C)c1	24%	-33%	1%	4%	-5%
CCCc1c(C)[nH]c2ccc(C(=O)O)cc2c1=S	10%	-33%	-17%	2%	40µM*
Cc1ccn2c(C(=O)CSc3ccc(Cl)cc3)c(C)nc2c1	3%	0.32µM*	-1%	-2%	-4%
COc1ccc(C)c2sc(N(Cc3cccnc3)C(=O)CCc3ccccc3)nc12	.	.	.	.	4%
COc1cc(/C=N/NC(=O)c2cc(-c3cccn3C)n[nH]2)cc(OC)c1OC	9%	-30%	13%	7%	?
N[C@@H](Cc1cc(I)c(Oc2ccc(O)c(I)c2)c(I)c1)C(=O)O	27%	3.2µM*!	34%	1%	?
Cc1ccc2c(c1)N(C(=O)N1CCC(C(=O)NCc3cccs3)CC1)CC(C)O2 (stereo not given)	.	.	.	.	20%
CC(OC(=O)COc1ccc(Nc2ccccc2)cc1)C(=O)N(C)c1ccccc1 (stereo not given)	.	40µM*	?	-10%	4%
CCN(c1ccccc1)S(=O)(=O)c1cc(NC(=O)Nc2ccccc2C#N)ccc1Cl	4%	8.9µM*	-3%	10%	?
CN(Cc1ccco1)C(=O)C1CCN(c2nnc(-n3cccc3)s2)CC1	-1%	47%	8%	4%	?
O=C(NCc1ccccc1Cl)c1ccc2c(c1)N(Cc1ccccc1)C(=O)CS2	.	.	.	.	4%
CC1CN(C(=O)N2CCC(C(=O)NCCCc3ccccc3)CC2)c2ccccc2O1 (stereo not given)	.	.	.	.	-2%
COc1ccc(OC)c(NC(=O)c2ccc(-c3cccs3)cc2)c1	.	?	28µM*	-5%	5%
O=C(Cn1cc2c(n1)CCCCC2)NCCCN1CCOCC1	-2%	45µM*	-2%	?	?
O=C(O)c1c2c(nc3ccc(S(=O)(=O)N4CCC(C(=O)NC5CCCC5)CC4)cc13)CCCCC2	0%	25µM*	4%	17%	-14%
COC(=O)/C(=N/Nc1ccccc1C)N1CCCc2ccccc21	4%	-7%	-21%	12%	-8%
CCOC(=O)C1CCN(c2cc(=O)n(-c3ccc(OC)cc3)c(=O)[nH]2)CC1	6%	3.5µM*	0%	-2%	?
COc1ccc(NCc2nnc(SCc3ccc(Cl)cc3)n2-c2ccccc2)cc1	?	26%	20µM*	-43%	-13%
CCOC(=O)c1scc(-c2ccccc2)c1S(=O)(=O)N1CCN(c2ccc(Cl)cc2)CC1	.	.	.	.	17%
SMILES	NS1 inh	AmpC inh no detg	AMA1 RON2 block	SARS PLP yeast	AmpC inh detg
Nc1ccc(Br)c2c1C(=O)c1ccccc1C2=O	-94%	-45%	?	-9%	-1%
Cc1ccc(NC(=O)Cn2nnc(-c3nc(-c4ccncc4)no3)c2N)cc1	.	.	.	.	-8%
Cc1ccc(Sc2c(C)nn(C(=O)COc3ccccc3Br)c2C)cc1	.	.	.	.	12%
O=S(=O)(c1ccc(NC(=S)N/N=C/c2ccc(O)c(O)c2)cc1)N1CCOCC1	3%	16µM*	33%	0%	-4%
O=S(=O)(NCCc1csc2nc(-c3ccc(Cl)cc3)nn12)c1ccc(Oc2ccccc2)cc1	.	.	.	.	-2%
CCOC(=O)c1c(C)oc2nc(C)nc(NCCc3ccc(SC)cc3)c12	.	.	.	.	22%
N#Cc1ccc(/C=N/NC(=S)Nc2ccc(S(=O)(=O)N3CCOCC3)cc2)cc1	-43%	-27%	109%	0%	-11%
CC(=O)Nc1ccc(Nc2nc(-c3sc(NC(C)=O)nc3C)cs2)cc1	9%	1.8µM*	-6%	2%	-5%
CN(C)CCCN1C(=O)CSC1c1ccccc1 (stereo not given)	2%	1µM*	3%	9%	?
COc1cc(C(CCN2CCOCC2)c2c(OC)cc(OC)c3c2OC(=O)CC3c2ccc(N(C)C)cc2)cc(OC)c1OC (stereo not given)	-27%	198%	20µM*	1%	0%
Cc1cc(Cl)ccc1NNC(=O)c1cccs1	-5%	-17%	20µM*	-3%	-8%
CC(=O)Nc1ccc(NC(=O)CSc2nnc(-c3ccco3)o2)cc1	.	-26%	0%	-1%	-8%
Cc1cccc(NC(=O)CNC(=O)COc2ccc(-c3ccc(C#N)cc3)cc2)c1C	19%	28µM*	-10%	0%	-3%
Cc1ccc(S(=O)(=O)N(C)c2ccc(OCC(=O)Nc3nnc(C4CC4)s3)cc2)cc1	.	14µM*	14%	1%	-2%
Cc1ccccc1NS(=O)(=O)c1cc(C(=O)NCCSC2CCCCC2)ccc1C	?	1.3µM*	-8%	-4%	-3%
COc1ccc(Nc2c([N+](=O)[O-])ccc3c2=NC2(CCCCC2)N=3)cc1	.	-4%	8.9µM*	0%	-4%
CCOc1ccccc1C(=O)NCc1ccc2c(c1)CCN2C(C)=O	.	.	.	.	7%
Cc1cccc(Nc2nc(-c3ccccc3)c3cc(C)ccc3n2)c1	.	.	.	.	17%
COc1cc(OC)c2c(c1C(CCN1CCOCC1)c1ccc(N(C)C)cc1)OC(=O)CC2c1ccc(N(C)C)cc1 (stereo not given)	-41%	193%	14µM*	4%	-2%
COc1cccc(-c2cc(C(=O)Nc3c(C)nn(Cc4ccccc4Cl)c3C)no2)c1	.	.	.	.	-9%
Cc1ccccc1OCCCN1C(=O)C(=O)c2cccc(C)c21	-119%	?	16µM*	-39%	?
COC(=O)c1ccccc1NC(=O)c1ccc2c(c1)CCN2S(=O)(=O)c1ccc(Cl)cc1	.	.	.	.	22%
